# BAZ2B block = BAZ2B (human) inhibition | 360,000 tested, 4.4% active | AlphaScreen BAZ2B-H3K14Ac peptide displacement | Potency, µM (titrated, usually from 114 µM), hits mostly inhibitors | Q9UIF8; note: nearly all actives have a fitted effect of over 60% in size
#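 BAZ2B (50 nM) with biotin-H3(5-23)K14Ac peptide (50 nM) in PBS pH 7.4, 0.01% Tween-20, preformed 30 min, then compound 30 min at room temperature; top concentration 110uM. AlphaScreen streptavidin donor/nickel chelate acceptor beads (10 ug/mL final), 20 min dark, signal read.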
# G9a block = blocks human histone lysine methyltransferase G9a; G9a H3K9 monomethylation, AlphaScreen, 2 h; AID 504332; Q96KQ7; Potency, µM (top dose mostly 102 µM), most hits filed as inhibitors; 350,000 tested, 8.8% active; note: nearly all actives have a fitted effect of over 75% in size
#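 Signal arises when biotinylated H3K9 peptide, once monomethylated, bridges streptavidin donor and antibody-captured acceptor beads. Enzyme at 20 nM was preincubated 15 min with test compounds; peptide 500 nM and SAM 20 uM then reacted for 2 h.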
# L3MBTL1 block = inhibitors of human L3MBTL1. Q9Y468. AlphaScreen L3MBTL1–H3K9me1 peptide binding. Potency, µM (highest dose often 57.1 µM), usual class: inhibitors. 230,000 tested, 0.66% active; note: nearly all actives have a fitted effect of over 60% in size
#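 Displacement of a biotinylated histone H3(1-15) peptide monomethylated at Lys9 (75 nM) from L3MBTL1 (50 nM) was measured by AlphaScreen after a 30 min room-temperature compound incubation; cefsulodin titration served as intraplate control.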
# JMJD2A Tudor inh = blocks the human JMJD2A Tudor domain; AID 504339; 390,000 tested, 4.4% active; O75164; Potency, µM (doses to about 114 µM), hits mostly inhibitors; AlphaScreen JMJD2A-Tudor / H3K4me3 peptide binding; note: nearly all actives have a fitted effect of over 50% in size
# HP1b binding inh = HP1-beta chromodomain-methylated histone interaction inhibition; 390,000 tested, 0.56% active; AID 540317; P83916; Potency, µM (top dose mostly 114 µM), most hits filed as inhibitors; AlphaScreen HP1-beta / biotin-H3K9me3 peptide binding; note: nearly all actives have a fitted effect of over 70% in size
#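 HP1-beta protein (50 nM final) preincubated 30 min at room temperature with biotinylated H3(1-18)K9me3 peptide (50 nM) in PBS pH 7.4, 0.01% Tween-20, then compound added for 30 min. AlphaScreen streptavidin donor/nickel chelate acceptor beads (10 ug/mL final), 30 min dark, luminescence read.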
# Hits are given with their value; 0 = inactive; ? = inconclusive; - = no result given; [ ] = another dose, or the depositor's remark. Compounds with a hit are over-represented: about 11% of the library has one in this group of screens. Calls come from the whole dose curve; as a rule, active = well fitted inhibition curve with a large enough effect; inconclusive = small, poorly fitted or top-dose-only effect; inactive = no such curve, though single readings can be large or run the other way.
SMILES,BAZ2B block,G9a block,L3MBTL1 block,JMJD2A Tudor inh,HP1b binding inh
O=C1C(=Cc2cccn2-c2ccccc2)C(=O)c2ccccc21,?,3.5µM,0,0,0
Cc1ccc(C)c(Nc2ncnc3onc(C)c23)c1,0,0,-,0,0
O=C(CN1CCN(c2ccccn2)CC1)N1c2ccccc2Sc2ccc(C(F)(F)F)cc21,22µM,?,0,2µM,16µM
CCN(CC)CCCn1c(=S)[nH]c2cc(OC)c(OC)cc2c1=O,0,?,-,?,0
COc1ccc(CCNCC(O)COc2ccc(OC)cc2C(C)(C)C)cc1 (stereo not drawn),70.8µM,44.7µM,-,3.55µM,?
C#CCN(Cc1ccco1)C(=O)c1cc(COc2ccc(F)cc2Cl)on1,71µM,-,0,0[11.4 µM],0
O=C(NCCc1ccc(Cl)cc1)c1cc(-c2ccccn2)nc2ccccc12,0,0,-,22µM,0
Cc1ccn2cc(CNS(=O)(=O)c3ccc4ccccc4c3)nc2c1,0,71µM,-,0,0
CCN1CCN(CC(=O)N/N=C/c2ccc(F)cc2F)CC1,50µM,2.8µM,0,2.8µM,?
Cc1cc(OCC(=O)Nc2ncn[nH]2)ccc1Cl,45µM,0[2.33 µM],0,?,0
CC[C@]12C(=O)N(C)C[C@H]([C@@H]3C(=O)N(Cc4ccccc4)C(=O)[C@@H]31)N2C(=O)c1ccc(F)cc1,-,-,-,0,0
Cc1ccc(C2=CC(c3ccccc3F)n3c(nc4ccccc43)N2)cc1C (stereo not drawn),0,?,-,0,0
Cc1nc2c(cc(Oc3ccc(S(=O)(=O)N4CCOCC4)cn3)c3ccsc32)s1,0,71µM,0,0,0
COc1cc2cc(CCCOC(=O)c3ccc(C#N)cc3)oc(=O)c2cc1OC,0,0[0.501 µM],0,0,0
CC(=O)c1ccc(N2CCN(C(=O)C3CCN(S(=O)(=O)c4c(C)noc4/C=C/c4ccccc4F)CC3)CC2)cc1,0,0,-,0,0
Cc1ccc(-n2ncc(C(=O)NCCc3c[nH]c4ccccc34)c2C2CCN(C(=O)OC(C)(C)C)CC2)cc1C,0,0,-,?,0
O=C1NC(c2ccco2)Nc2sc3c(c21)CCN(Cc1ccccc1)C3 (stereo not drawn),?,28µM,-,?,0
COc1cccc(CN2CCN(Cc3ccco3)CC2)c1,50µM,10µM,-,7.9µM,?
Cc1cccc(C)c1NC(=O)CSc1ncc2c(n1)-c1ccc(Cl)cc1N(Cc1ccccc1)S2(=O)=O,0,0,-,0,0
Cc1ccc2c(c1)N(CC(=O)NCCC1=CCCCC1)C(=O)c1cccnc1O2,?,-,0,0,0
O=C(O)c1ccc(N/N=C/c2ccc(-c3ccccc3Cl)o2)cc1,0,56µM,0,0,0
CCC(=O)NC(=S)Nc1cccc(NC(=O)c2ccccc2Cl)c1,0,17.8µM,0,0[11.4 µM],0
O=C(NCCCn1ccnc1)c1ccncc1,56µM,0[12.7 µM],0,0,0
Clc1ccccc1CSc1nc2ccncc2[nH]1,0,44.7µM,-,0,0
COc1ccc(-c2noc(CSc3nnc(C)n3-c3ccc(C)cc3)n2)cc1,0,0,-,0,0
SMILES,BAZ2B block,G9a block,L3MBTL1 block,JMJD2A Tudor inh,HP1b binding inh
COc1cc(NS(=O)(=O)c2ccc(NC(=S)Nc3ccccc3)cc2)nc(OC)n1,0,0,-,0,0
Cc1noc(C)c1S(=O)(=O)N(C)C[C@H]1Oc2ccc(NC(=O)NC3CCCCC3)cc2C(=O)N([C@H](C)CO)C[C@@H]1C,-,-,0,0,0
CCn1c(O)c(C=Nc2ccccc2)n(-c2ccccc2)c1=S,0,7.94µM,-,0[11.4 µM],0
COc1ccc(C2Nc3ccccc3C(=O)N2Cc2ccco2)cc1COc1ccc(N)cc1 (stereo not drawn),-,-,-,22µM,-
CC1=C(C(=O)OCc2ccccc2)C(c2ccc3ccccc3c2)NC(=O)N1CCCC(=O)O (stereo not drawn),?,-,0,0,0
Cc1ccc2nc3c(c(N)c2c1)CCN3C,79.4µM,8.91µM,-,25.1µM,35.5µM
O=C(NC1CCCCC1NC(=O)c1ccco1)c1ccco1 (stereo not drawn),0,0,0,0,0
CCOCCCN1CN(S(=O)(=O)c2ccc(Cl)cc2)c2nc3ccccc3nc21,?,0[0.501 µM],0,0,0
CCn1c(=O)cc(SCC(=O)NCCc2ccc(OC)cc2OC)c2ccccc21,0,0,-,0,0
COc1ccccc1OCC(=O)NCc1ccco1,0,56µM,0,0,0
CCCNC(=O)c1ccc2nc(CCc3ccccc3)oc2c1,0,0,-,0,0
Cc1ccc(C(=O)N2CCN(Cc3ccccc3)CC2)o1,0,0,-,0,0
O=C(N/N=C/c1ccncc1)c1cccc(NC(=O)c2ccc(Cl)cc2)c1,0,16µM,0,0,?

# Source: PubChem (National Center for Advancing Translational Sciences (NCATS))
